From the supplement of paper PMC6555819 come the findings set out here.

Holding throughout (experiment): PBM binding z-score (relative to random genomic background probes); higher = stronger binding; sequences stand for … in GC…GCGATTGACAGCGTAGAATGAAGG
Experiment [1] concerns RARb homodimer (NR concentration 270 nM). Summed up: (§1)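 Random background probes are the reference for binding z-scores. These scores derive from regression-normalized fluorescence on custom Agilent 4×180K protein-binding microarrays incubated 1 h with ligand-free nuclear receptor dimers. Binding was detected with antibodies against each partner (one per run).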
Experiment [2] relates to RARg:RXRa (NR concentration 270 nM, RXRa partner concentration 90 nM). Summed up: as §1
Experiment [3] relates to RARg homodimer (NR concentration 270 nM). Summed up:
as §1

The subject of experiment [4] is RXRa DBDmut IVT, anti-RXR (DBD mutation: RXRa K156A/R161A, NR concentration 90 nM). Summed up: as §1
Experiment [5] has as its system RXRa homodimer (NR concentration 180 nM). Summed up: as §1
Experiment [6] has as its system THRa:RXRa (NR concentration 90 nM, RXRa partner concentration 90 nM). Summed up:
as §1

Experiment [7] relates to THRa homodimer (NR concentration 90 nM). Summed up:
as §1

The subject of experiment [8] is VDR homodimer (NR concentration 270 nM). Summed up:
as §1

CCTAGCAGGCCAATCTGGGTAACTCAAGGCTTGA: the PBM binding z-score was -0.251 in experiment [1]; -0.429 in experiment [2]; -0.124 in experiment [3]; 0.0487 in experiment [4]; -0.515 in experiment [5]; 1.86 in experiment [6]. The PBM binding z-score in experiment [7] was -0.653; in experiment [8], -0.997.
For ATCTCTAGGTAAGACTCAGTTCAGTGCAGAACGC, the PBM binding z-score amounted to 0.696 in experiment [1]; 0.23 in experiment [2]; 0.29 in experiment [3]; 0.644 in experiment [4]; 0.206 in experiment [5]; 0.914 in experiment [6]. In addition, the PBM binding z-score in experiment [7] came out at 0.919; in experiment [8], 1.71.
Consider TTTTGTAGATCAAGCAGGTTAAGAAAGCCTGAGT, for which the PBM binding z-score is 0.054 in experiment [1]; -0.111 in experiment [2]; -0.119 in experiment [3]; -0.757 in experiment [4]; 0.19 in experiment [5]; 0.502 in experiment [6]. Further, the results for the PBM binding z-score in experiment [7] and in experiment [8] were -0.555 and 0.443, respectively.
Consider CGAACGAGGGTATGAGTTGATAGCAAATGCCGAT, for which the PBM binding z-score in experiment [1] was -0.208; in experiment [2] it was 0.124; in experiment [3], 0.248; in experiment [4] it was 0.658; in experiment [5], 0.0632; in experiment [6], -0.183. Moreover, the PBM binding z-score in experiment [7] is -0.485; in experiment [8] it was 0.345.
Regarding ATCGAAAGGTCGAGGTAAGTATAGAGAAAGGGAA, the PBM binding z-score in experiment [1] stood at 2.39; in experiment [2], 4.25; in experiment [3], 4.27; in experiment [4], 0.467; in experiment [5], 4.6; in experiment [6], 2.58. Further, the results for the PBM binding z-score in experiment [7] and in experiment [8] were 0.233 and 0.546, respectively.
As for TAGCCTAGGTCATTCAGGGGCCGGTATAGAAAGC, the PBM binding z-score is 2.86 in experiment [1]; 5.32 in experiment [2]; 4.21 in experiment [3]; 1.88 in experiment [4]; 3.01 in experiment [5]; 3.42 in experiment [6]. Further, the figures for the PBM binding z-score in experiment [7] and in experiment [8] were 0.635 and 1.53, respectively.
As for GCGACTGGGGCAAAGCAGGTTGCCATAAGGTTGG, the PBM binding z-score in experiment [1] was 0.156; in experiment [2], 0.0303; in experiment [3], 0.101; in experiment [4], -0.48; in experiment [5], -0.0833; in experiment [6], 1.59. Besides, the PBM binding z-score in experiment [7] is -0.471; in experiment [8] it was -0.513.
For ATCGAAAGGTCGAAGGTGAGGATACCCACCCGAA, the PBM binding z-score is 2.56 in experiment [1]; 4.41 in experiment [2]; 3.84 in experiment [3]; 0.413 in experiment [4]; 5.16 in experiment [5]; 3.1 in experiment [6]. The PBM binding z-score in experiment [7] came out at 1.1; in experiment [8], 0.293.
TGTCAAATTTCAAAGGTAACGTAAGTATCCACAC: the PBM binding z-score was 0.519 in experiment [1]; 0.768 in experiment [2]; 0.628 in experiment [3]; -0.231 in experiment [4]; 0.652 in experiment [5]; 1.27 in experiment [6]. For the same sequence, the PBM binding z-score in experiment [7] is -0.123; in experiment [8] it was -0.127.
CCTAGTTGGTCAGGAGGTCACACACCGGATATGA: the PBM binding z-score in experiment [1] came to 4.56; in experiment [2], 5.11; in experiment [3], 4.78; in experiment [4] it was 0.706; in experiment [5] it was 4.83; in experiment [6] it was 3.61. The PBM binding z-score in experiment [7] was found to be 2.6; in experiment [8], 2.82.
On to CGTCCAAGGTCATAGGAGGTCAGTGCAGACAGAT, for which the PBM binding z-score in experiment [1] was determined as 4.94; in experiment [2] it was 6.63; in experiment [3] it was 6.9; in experiment [4], 4; in experiment [5] it was 6.32; in experiment [6], 5.34. Also, the figures for the PBM binding z-score in experiment [7] and in experiment [8] were 2.96 and 4.88, respectively.
Regarding GGAGCGAGGGCAAAGTTGATAGCATCTGTCGACG, the PBM binding z-score in experiment [1] was found to be 0.881; in experiment [2] it was 1.71; in experiment [3], 1.34; in experiment [4], 2.06; in experiment [5] it was 1.7; in experiment [6], 0.838. Moreover, the PBM binding z-score was -0.34 in experiment [7] and 0.99 in experiment [8].
For the sequence CTACCACGGTGAACAAGGTCGTTGATTACTATTC, the PBM binding z-score in experiment [1] is 1.3; in experiment [2], 0.591; in experiment [3], 0.651; in experiment [4] it was 1.04; in experiment [5] it was 0.823; in experiment [6], 1.93. The results for the PBM binding z-score in experiment [7] and in experiment [8] were 1.4 and 2.12, respectively.
With CTACCAAGGTGAGCAAGGTCGTTGATTACTATTC, the PBM binding z-score in experiment [1] was found to be 1.65; in experiment [2], 0.951; in experiment [3], 0.78; in experiment [4] it was 0.939; in experiment [5], 1.03; in experiment [6] it was 2.77. Besides, the PBM binding z-score is 1.29 in experiment [7] and 1.42 in experiment [8].
